Consider 29 compounds from the supplement of paper PMC6522484.

The structures appear in SMILES notation. ± gives the standard deviation of the averaged measurements.

Assay [1] concerns DLD1. Put plainly: cell viability (CellTiter-Glo) relative to plate median (fraction of plate median); higher = more viable cells. The note with it: 5 µM; treatment time 24 h; reporter: 7TFP. An outline of the steps: (§1)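 Library compounds were added at a final concentration of 5 µM for 24 h to colorectal cancer cells stably transduced with a lentiviral TCF/Wnt firefly luciferase reporter. Reported values are firefly luciferase or CellTiterGlo luminescence, normalised per well to the plate median. Each value averages two independent replicates.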

For a further assay, the system named is HCT116. Described as above. The settings on record: 5 µM; treatment time 24 h; reporter: TCF4/Wnt. An outline of the steps:
as §1

In assay [2] the test system is SW480. The description is as above. The settings on record: 5 µM; treatment time 24 h; reporter: 7TFP. The gist of the method: as §1
In assay [3] the test system is DLD1. Put plainly: TCF/Wnt firefly luciferase reporter signal relative to plate median (fraction of plate median); higher = higher Wnt reporter signal. The settings on record: 5 µM; treatment time 24 h; reporter: 7TFP. An outline of the steps:
as §1
On the technique in general: Reporter assays use an easily measured gene product as a stand-in for the process of interest.

Assay [4] relates to SW480. The description is as above. The note with it: 5 µM; treatment time 24 h; reporter: 7TFP. The gist of the method:
as §1

Turning to `Cc1cc(O)c(C=O)c2c1C(=O)Oc1c(C)c(O)c3c(c1O2)C(O)OC3=O` (stereo not given), the figures for the cell viability with DLD1 [1], in the assay on HCT116 and in the assay with SW480 [2] were 0.975 ± 0.092, 1.11 and 0.988 ± 0.017, respectively. The “TCF/Wnt firefly luciferase reporter signal” value in the assay with DLD1 [3] amounted to 1.04 ± 0.068; in the assay with SW480 [4], 1.02 ± 0.036.
The matching figures for `COc1ccc2c(c1)OC/C(=C/c1ccc(OC)c(OC)c1)C2=O`: 0.936 ± 0.028, 0.989 ± 0.086, 0.966 ± 0.028, 0.92 ± 0.021 and 0.972 ± 0.083.
As for `CC(C)=CCC[C@@H](C)[C@@H]1CC[C@]2(C)C3=C(CC[C@@]12C)[C@@]1(C)CC[C@H](O)C(C)(C)[C@@H]1CC3`, the cell viability was 1.015 ± 0.0071 with DLD1 [1], 0.995 ± 0.021 in the assay on HCT116 and 0.989 ± 0.016 with SW480 [2]. For the same compound, the “TCF/Wnt firefly luciferase reporter signal” value in the assay on DLD1 [3] came out at 0.918 ± 0.23; in the assay with SW480 [4] it was 1.02 ± 0.085.
For `CCCCNS(=O)(=O)c1ccccc1` [N-butylbenzenesulphonamide (AB2)], the cell viability in the assay on DLD1 [1] came to 0.978 ± 0.19; in the assay with HCT116, 1 ± 0.022; in the assay with SW480 [2], 0.964 ± 0.052. The “TCF/Wnt firefly luciferase reporter signal” value in the assay with DLD1 [3] was determined as 0.908 ± 0.13; in the assay on SW480 [4], 0.919 ± 0.14.
Take `Clc1ccc(CO/N=C(\Cn2ccnc2)c2ccc(Cl)cc2Cl)c(Cl)c1`: the cell viability in the assay with DLD1 [1] was found to be 0.9865 ± 0.0092; with HCT116 it was 1.03 ± 0.035; with SW480 [2] it was 0.9675 ± 0.0021. In addition, the “TCF/Wnt firefly luciferase reporter signal” value with DLD1 [3] stood at 0.905 ± 0.056; with SW480 [4], 0.823 ± 0.0092.
With `C=C1C(=O)[C@]23[C@H](CC[C@@H]1[C@@H]2O)[C@]12CO[C@@]3(O)[C@H](O)[C@H]1C(C)(C)CC[C@@H]2O`, the values for the cell viability in the assay on DLD1 [1], with HCT116 and in the assay on SW480 [2] were 0.931 ± 0.058, 1.12 ± 0.19 and 1.045 ± 0.0071, respectively. The figures for the “TCF/Wnt firefly luciferase reporter signal” value in the assay on DLD1 [3] and in the assay with SW480 [4] were 0.876 ± 0.015 and 0.731 ± 0.035, respectively.
`C[C@@H]1C/C=C2\SC[C@@H](NC(=O)c3coc(n3)C[C@H](O)C[C@H](O)/C=C/C=C/CNC2=O)C(=O)O1` [Griseoviridin]: the cell viability in the assay with DLD1 [1] was 0.995 ± 0.021; in the assay on HCT116, 1.04 ± 0.05; in the assay with SW480 [2], 1.01 ± 0.021. Besides, the figures for the “TCF/Wnt firefly luciferase reporter signal” value with DLD1 [3] and in the assay with SW480 [4] were 0.873 ± 0.12 and 0.957 ± 0.034, respectively.
For `CC(C)(O)CC[C@@H](O)[C@](C)(O)[C@H]1CC[C@@]2(O)C3=CC(=O)[C@@H]4C[C@@H](O)[C@@H](O)C[C@]4(C)[C@H]3CC[C@]12C` the same measures were 0.977 ± 0.021, 1.08 ± 0.042, 1.01, 1.1 ± 0.21 and 1.14 ± 0.064.
As for `N[C@@H](Cc1cc(I)c(Oc2cc(I)c(O)c(I)c2)c(I)c1)C(=O)O`, the cell viability is 1.01 ± 0.037 in the assay on DLD1 [1], 1.11 ± 0.042 with HCT116 and 0.978 ± 0.018 with SW480 [2]. The entries for the “TCF/Wnt firefly luciferase reporter signal” value with DLD1 [3] and with SW480 [4] were 1.19 ± 0.057 and 1.17 ± 0.05, respectively.
`CCc1ccc2c(O)c3c(cc2c1C(=O)OC)C(=O)c1c(O)ccc(O)c1C3=O`: the cell viability with DLD1 [1] is 1.04 ± 0.093; with HCT116, 1.06 ± 0.099; with SW480 [2], 1.14 ± 0.13. Also, the entries for the “TCF/Wnt firefly luciferase reporter signal” value in the assay with DLD1 [3] and in the assay with SW480 [4] were 1.04 ± 0.15 and 0.967 ± 0.029, respectively.
The matching figures for `Nc1ccc(/N=N/c2ccccc2)c(N)n1`: 1.1 ± 0.2, 1.07 ± 0.035, 1.1 ± 0.035, 1.285 ± 0.0071 and 1.3 ± 0.028.
The matching figures for `CC1=C(C(=O)O)N2C(=O)[C@@H](NC(=O)[C@H](N)C3=CCC=CC3)[C@H]2SC1`: 0.978 ± 0.073, 0.958 ± 0.018, 0.948 ± 0.021, 1.01 ± 0.09 and 1.02 ± 0.021.
For the compound `CCCCCC1C(=O)CCC1CC(=O)OC` (stereo not given), the results for the cell viability in the assay on DLD1 [1], with HCT116 and with SW480 [2] were 0.99 ± 0.057, 1.03 ± 0.084 and 1.025 ± 0.0071, respectively. The “TCF/Wnt firefly luciferase reporter signal” value turned out to be 1.08 ± 0.05 in the assay with DLD1 [3] and 1.03 ± 0.066 in the assay with SW480 [4].
For `COc1cc(C)cc2ccc(-c3ccc4c(c3O)[C@@H](C)N[C@H](C)C4)c(O)c12` the same measures were 1.17 ± 0.19, 1.04 ± 0.077, 1.05 ± 0.021, 1.05 and 1.015 ± 0.0071.
The matching figures for `COc1ccc(-c2coc3cc(O)ccc3c2=O)c(OC)c1`: 0.989 ± 0.016, 1.01 ± 0.067, 1.04 ± 0.05, 1.035 ± 0.0071 and 1.01 ± 0.064.
Turning to `O=[N+]([O-])c1cccc2cn[nH]c12`, the cell viability is 1.015 ± 0.0071 with DLD1 [1], 0.987 ± 0.076 in the assay on HCT116 and 0.962 ± 0.047 in the assay with SW480 [2]. Also, the “TCF/Wnt firefly luciferase reporter signal” value was determined as 1.1 ± 0.042 in the assay on DLD1 [3] and 1.14 ± 0.021 in the assay on SW480 [4].
`CC(=O)NCC(=O)c1c[nH]c2ccccc12` [N-Acetyl-beta-oxotryptamin]: the cell viability with DLD1 [1] turned out to be 1.02 ± 0.048; in the assay on HCT116, 0.983 ± 0.095; in the assay with SW480 [2], 0.982 ± 0.013. For the same compound, the “TCF/Wnt firefly luciferase reporter signal” value in the assay with DLD1 [3] amounted to 1.11 ± 0.085; with SW480 [4] it was 0.932 ± 0.052.
For `O=c1cc(-c2ccc(O)cc2)oc2cc(O[C@@H]3O[C@H](CO)[C@@H](O)[C@H](O)[C@H]3O[C@@H]3OC[C@](O)(CO)[C@H]3O)cc(O)c12`, the figures for the cell viability with DLD1 [1], in the assay with HCT116 and in the assay with SW480 [2] were 0.959 ± 0.052, 1.04 ± 0.057 and 1 ± 0.021, respectively. In addition, the figures for the “TCF/Wnt firefly luciferase reporter signal” value with DLD1 [3] and in the assay with SW480 [4] were 1.045 ± 0.0071 and 1.04 ± 0.057, respectively.
For `Oc1ccc2c(c1)OC[C@]1(O)Cc3cc(O)c(O)cc3[C@H]21`, the cell viability was 1.01 ± 0.044 in the assay with DLD1 [1], 0.929 ± 0.085 in the assay with HCT116 and 0.936 ± 0.0014 in the assay with SW480 [2]. The “TCF/Wnt firefly luciferase reporter signal” value in the assay on DLD1 [3] was determined as 1.15 ± 0.11; in the assay with SW480 [4], 0.909 ± 0.024.
Regarding `CC(=O)Nc1ccc(S(=O)(=O)c2ccc(NC(C)=O)cc2)cc1`, the cell viability worked out at 0.966 ± 0.1 in the assay with DLD1 [1], 0.94 ± 0.012 in the assay with HCT116 and 0.931 ± 0.012 in the assay with SW480 [2]. Besides, the “TCF/Wnt firefly luciferase reporter signal” value in the assay on DLD1 [3] was 1.09 ± 0.035; in the assay with SW480 [4] it was 1.05 ± 0.042.
For the compound `CC(C)[C@H](NC(=O)[C@@H]1CCCN1)C(=O)N1CCNC(=O)C1=O` [Prolyl-valyl-diketopiperazine], the cell viability is 1.04 ± 0.12 in the assay with DLD1 [1], 1.14 ± 0.092 in the assay with HCT116 and 1.07 ± 0.05 in the assay with SW480 [2]. The “TCF/Wnt firefly luciferase reporter signal” value was 0.919 ± 0.013 with DLD1 [3] and 0.962 ± 0.021 in the assay with SW480 [4].
Turning to `O=C1NC(Cc2ccc(O)cc2)C(=O)N2CCCC12` (stereo not given) [cyclo(prolyltyrosyl)], the cell viability in the assay on DLD1 [1] came out at 0.9655 ± 0.0021; in the assay on HCT116 it was 0.95 ± 0.023; with SW480 [2] it was 1.025 ± 0.0071. The entries for the “TCF/Wnt firefly luciferase reporter signal” value in the assay on DLD1 [3] and with SW480 [4] were 0.998 ± 0.2 and 0.887 ± 0.05, respectively.
For `COc1c(O)cc2c(-c3ccccc3)cc(=O)oc2c1OC` the same measures were 0.989 ± 0.016, 1.03 ± 0.028, 0.977 ± 0.061, 1.03 and 0.977 ± 0.033.
The matching figures for `C=C1[C@H]2CC[C@@]3(C)[C@H](c4ccoc4)OC(=O)C[C@]13O[C@H]1C[C@H](O)C(C)(C)[C@H](CC(=O)OC)[C@]12C` [3-DEOXY-3beta-HYDROXYANGOLENSIC ACID METHYL ESTER]: 1.01 ± 0.061, 0.958 ± 0.1, 1.05 ± 0.11, 1.06 ± 0.05 and 0.952 ± 0.035.
For `CCCCC1=NC2(CCCC2)C(=O)N1Cc1ccc(-c2ccccc2-c2nnn[nH]2)cc1` the same measures were 0.897 ± 0.099, 0.939 ± 0.016, 1 ± 0.083, 1.01 ± 0.048 and 0.811 ± 0.22.
`CC(=O)N(c1onc(C)c1C)S(=O)(=O)c1ccc(N)cc1`: the cell viability worked out at 1.02 ± 0.034 with DLD1 [1], 1.05 ± 0.19 in the assay with HCT116 and 0.935 ± 0.06 in the assay on SW480 [2]. For the same compound, the “TCF/Wnt firefly luciferase reporter signal” value in the assay on DLD1 [3] came to 0.933 ± 0.0014; in the assay with SW480 [4] it was 0.985 ± 0.021.
For `CCC(C)(C)C(=O)O[C@H]1C[C@@H](C)C=C2C=C[C@H](C)[C@H](CC[C@@H]3C[C@@H](O)CC(=O)O3)[C@H]21` the same measures were 0.864 ± 0.23, 0.8745 ± 0.005, 0.99 ± 0.071, 0.902 ± 0.34 and 0.827 ± 0.41.
For `CC(=O)Nc1ccccc1` the same measures were 0.977 ± 0.02, 0.97 ± 0.043, 0.966 ± 0.0042, 1.05 ± 0.11 and 0.975 ± 0.028.
On to `O=c1c(O)cccc2cc(O)c(O)c(O)c12`, for which the values for the cell viability in the assay on DLD1 [1], in the assay with HCT116 and in the assay with SW480 [2] were 1.06 ± 0.057, 0.914 ± 0.056 and 1.01 ± 0.037, respectively. For the same compound, the “TCF/Wnt firefly luciferase reporter signal” value came out at 1.04 ± 0.014 with DLD1 [3] and 0.944 ± 0.094 in the assay on SW480 [4].
